Results taken from PubChem BioAssay (Tox21).
Results filed as inconclusive are left out. Calls of active or inactive are those of the source. Unless noted, calls follow the shape of the dose curve; as a rule, active = well fitted curve in the direction sought with a large enough effect in the repeat runs; inconclusive = weak or mixed curves; inactive = no such curve, though single readings can be large; an effect the other way counts as inactive or inconclusive.

Legend:
[1] = qHTS assay for small molecule agonists of the p53 signaling pathway (AID 651631; calls by dose curve; also: % is scaled to controls: 0 for no effect and ±100 for the full control effect; nearly all actives have a fitted effect of over 15% in size)
Procedure, shortened: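 Fluorescence intensity from cleaved LiveBLAzer B/G substrate (2 h, room temperature) served as the signal. Beforehand, HCT-116 reporter cells bearing p53 response elements were treated 16 h at 37 °C with DMSO-dissolved compounds.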

[2] = qHTS assay for small molecules that induce genotoxicity in human embryonic kidney cells expressing luciferase-tagged ATAD5 (AID 651632); also: % is scaled to controls: 0 for no effect and ±100 for the full control effect; nearly all actives have a fitted effect of over 15% in size
Procedure, shortened: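 Quantitative HTS in HEK293T expressing luciferase-tagged ATAD5, whose levels rise upon DNA damage. Exposure ran 16 hr at 37C and 5% CO2, with luminescence read 30 min after Amplite addition at room temperature.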

[3] = qHTS assay for small molecule agonists of the p53 signaling pathway - cell viability (AID 651633; calls by dose curve; also: nearly all actives have a fitted effect of over 30% in size; also: potency is read from the fitted curve at half-maximal effect)
Procedure, shortened: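 p53RE-bla cells were treated with compound for 16 hours at 37 C. Cytotoxicity was then measured as CellTiter-Glo luminescence after 30 min at room temperature.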

[4] = qHTS assay for small molecules that induce genotoxicity in human embryonic kidney cells expressing luciferase-tagged ATAD5 - cell viability (AID 651634; calls by dose curve; also: % is scaled to controls: 0 for no effect and ±100 for the full control effect; nearly all actives have a fitted effect of over 25% in size)
Procedure, shortened: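 After 15.5 hr incubation with compound at 37C, 5% CO2, HEK293T ATAD5-luciferase cells received CellTiter-Fluor reagent; fluorescence intensity was quantified following 30 min at 37C.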

[5] = qHTS assay for small molecule disruptors of the mitochondrial membrane potential - cell viability (AID 720634; calls by dose curve;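 also: human HepG2 liver cancer cells; series mostly up to about 83 µM; % is scaled to controls: 0 for no effect and ±100 for the full control effect; nearly all actives have a fitted effect of over 20% in size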)
Procedure, shortened: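 ATP-based luminescent viability readout (CellTiter-Glo, 30 min, room temperature) in HepG2 cells multiplexed with the m-MPI membrane potential dye; compound exposure lasted 1 hr at 37 C.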

[6] = qHTS assay to test for compound auto fluorescence at 535 nm (green) in HepG2 cells (AID 720675); also: % is scaled to controls: 0 for no effect and ±100 for the full control effect
[7] = qHTS assay to test for compound auto fluorescence at 460 nm (blue) in HEK293 cells (AID 720678); also: % is scaled to controls: 0 for no effect and ±100 for the full control effect
Procedure, shortened: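 After cell attachment (4-5 hr, 37C), compounds were pinned onto HEK293 monolayers in 10% dialyzed FBS medium. The blue channel (405/460 nm) was read following overnight culture. Equivalency was calculated against triamterene.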

[8] = qHTS assay to test for compound auto fluorescence at 590 nm (red) in HEK293 cells (AID 720679); also: % is scaled to controls: 0 for no effect and ±100 for the full control effect
Procedure, shortened: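 Plates of HEK293 cells (10% dialyzed FBS) are treated with 23 nL compound or DMSO vehicle after a 4-5 hr attachment period, incubated overnight at 37C, and read for red fluorescence at 540/590nm.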

[9] = qHTS assay to test for compound auto fluorescence at 535 nm (green) in HEK293 cells (AID 720680); also: % is scaled to controls: 0 for no effect and ±100 for the full control effect
[10] = qHTS assay to test for compound auto fluorescence at 460 nm (blue) in HEK293 cell free culture (AID 720681); also: % is scaled to controls: 0 for no effect and ±100 for the full control effect
Procedure, shortened: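 Compounds were added to cell-free DMEM with 10% FBS and fluorescence read directly. The blue channel used 405 nm excitation and 460 nm emission, with triamterene as the reference fluorophore.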

[11] = qHTS assay to test for compound auto fluorescence at 535 nm (green) in HEK293 cell free culture (AID 720682); also: % is scaled to controls: 0 for no effect and ±100 for the full control effect
Procedure, shortened: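 Intrinsic compound fluorescence is measured in culture medium containing 10% FBS, with excitation at 485 nm and detection at 535 nm, referenced to fluorescein.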

[12] = qHTS assay to test for compound auto fluorescence at 590 nm (red) in HEK293 cell free culture (AID 720683); also: % is scaled to controls: 0 for no effect and ±100 for the full control effect
Procedure, shortened: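 Cell-free wells of DMEM with 10% FBS received compound, and intrinsic fluorescence was read at excitation/emission 540/590 nm. Values expressed as equivalence to Rose Bengal sodium.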

[13] = qHTS assay to test for compound auto fluorescence at 590 nm (red) in HepG2 cell free culture (AID 720684); also: % is scaled to controls: 0 for no effect and ±100 for the full control effect
Procedure, shortened: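 Auto fluorescence equivalency versus Rose Bengal sodium, red channel Ex/Em 540/590 nm; compounds in cell-free MEM/10% FBS; DMSO vehicle control.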

[14] = qHTS assay to test for compound auto fluorescence at 535 nm (green) in HepG2 cell free culture (AID 720686); also: % is scaled to controls: 0 for no effect and ±100 for the full control effect
[15] = target: Glucocorticoid receptor (Homo sapiens) (UniProt P04150); test: qHTS assay to identify small molecule agonists of the glucocorticoid receptor (GR) signaling pathway (AID 720691; active = well fitted activation curve with a large enough effect in the signal ratio in the repeat runs, not every such curve was filed as active; the % refers to the signal ratio; also: % is scaled to controls: 0 for no effect and ±100 for the full control effect)
Procedure, shortened: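 Cells: GR-bla HeLa, endogenous GR with stably integrated GRE-beta-lactamase reporter. Treatment 18 h, 37 C, compounds delivered in DMSO. Detection via LiveBLAzer B/G FRET substrate, 2 h RT, fluorescence intensity.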

[16] = target: Glucocorticoid receptor (Homo sapiens) (UniProt P04150); test: qHTS assay to identify small molecule antagonists of the glucocorticoid receptor (GR) signaling pathway (AID 720692; active = well fitted inhibition curve with a large enough effect in the signal ratio in the repeat runs, not every such curve was filed as active; the % refers to the signal ratio; also: % is scaled to controls: 0 for no effect and ±100 for the full control effect)
Procedure, shortened: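 Quantitative HTS in antagonist format: HeLa cells expressing endogenous GR and a stably integrated GRE-bla reporter, stimulated with 5 nM dexamethasone (final) alongside test compounds for 18 h.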

[17] = qHTS assay to test for compound auto fluorescence at 460 nm (blue) in HepG2 cell free culture (AID 720685); also: % is scaled to controls: 0 for no effect and ±100 for the full control effect
Procedure, shortened: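 Cell-free plates of MEM plus 10% FBS received 23 nL compound or DMSO vehicle; blue-channel (405/460 nm) intensity scored against triamterene as reference fluorophore.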

[18] = qHTS assay to test for compound auto fluorescence at 460 nm (blue) in HepG2 cells (AID 720687); also: % is scaled to controls: 0 for no effect and ±100 for the full control effect
Procedure, shortened: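 HepG2 cells in MEM with 10% FBS, attached overnight at 37 C, were exposed to compound or DMSO for 1 hr at 37 C, 5% CO2. Blue fluorescence was read at 405/460 nm, with triamterene as reference fluorophore.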

[19] = qHTS assay to test for compound auto fluorescence at 590 nm (red) in HepG2 cells (AID 720674); also: % is scaled to controls: 0 for no effect and ±100 for the full control effect
Procedure, shortened: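 Fluorescence at 590 nm emission following 540 nm excitation was recorded from HepG2 wells one hour after compound transfer, with DMSO-only wells as vehicle and Rose Bengal sodium equivalency as the scale.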

[20] = qHTS assay for small molecule disruptors of the mitochondrial membrane potential (AID 720635); also: potency is read from the fitted curve at half-maximal effect
Procedure, shortened: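 HepG2 cells exposed to compound 1 hr at 37C, then Mito-MPS dye 30 min. Ratio read of aggregate (540/590 nm) versus monomer (490/535 nm) fluorescence.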

Glucocorticoid receptor (Homo sapiens), sequence (P04150 whole entry, looked up): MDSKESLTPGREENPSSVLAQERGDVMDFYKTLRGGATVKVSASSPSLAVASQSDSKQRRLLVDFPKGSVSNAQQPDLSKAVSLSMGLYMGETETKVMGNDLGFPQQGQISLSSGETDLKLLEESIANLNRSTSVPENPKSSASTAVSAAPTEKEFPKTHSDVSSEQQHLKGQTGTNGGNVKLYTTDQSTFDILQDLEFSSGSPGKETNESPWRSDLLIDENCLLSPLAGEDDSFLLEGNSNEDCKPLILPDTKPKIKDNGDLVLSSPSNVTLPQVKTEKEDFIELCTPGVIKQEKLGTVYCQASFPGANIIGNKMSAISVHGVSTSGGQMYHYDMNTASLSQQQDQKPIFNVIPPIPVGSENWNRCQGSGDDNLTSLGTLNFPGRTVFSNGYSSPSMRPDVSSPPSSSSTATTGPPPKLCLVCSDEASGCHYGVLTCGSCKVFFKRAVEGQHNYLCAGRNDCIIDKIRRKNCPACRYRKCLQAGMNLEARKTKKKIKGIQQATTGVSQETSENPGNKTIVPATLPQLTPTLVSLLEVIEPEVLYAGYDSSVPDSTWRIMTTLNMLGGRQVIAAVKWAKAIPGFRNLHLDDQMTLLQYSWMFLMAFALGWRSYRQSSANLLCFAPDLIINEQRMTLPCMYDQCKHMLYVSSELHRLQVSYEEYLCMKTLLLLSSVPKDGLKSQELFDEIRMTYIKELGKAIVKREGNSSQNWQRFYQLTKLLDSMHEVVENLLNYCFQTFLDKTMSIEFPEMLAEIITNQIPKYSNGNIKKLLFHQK

Cc1ccc(Cl)cc1N
inactive: Potency [1] | Potency [2] | Potency [3] | Potency [4] | outcome [5] | outcome [6] | Potency [7] | outcome [8] | outcome [9] | Potency [10] | outcome [11] | outcome [12] | outcome [13] | outcome [14] | Potency [15] | Potency [16]

Cc1ccc(N(CCO)CCO)cc1
inactive: Potency [1] | Potency [2] | Potency [3] | Potency [4] | outcome [5] | outcome [6] | Potency [7] | outcome [9] | Potency [10] | outcome [11] | outcome [12] | outcome [13] | Potency [17] | outcome [14] | Potency [18] | Potency [15] | Potency [16]

CC(C)(C)NCC(O)COc1cccc2c1C[C@H](O)[C@H](O)C2 (stereo not given in full)
inactive: Potency [1] | Potency [2] | Potency [3] | Potency [4] | outcome [5] | fluorescence, relative to Rose Bengal [19] 0.0921% [at 18.6 µM] | fluorescence, % of fluorescein control [6] 0.0163% [at 18.6 µM] | fluorescence, % of fluorescent control [8] -0.0478% [at 18.6 µM] | fluorescence, % of fluorescein [9] 0.0671% [at 18.6 µM] | fluorescence, % of fluorescent control [10] 0.0347% [at 18.6 µM] | activity change [11] 0.0167% [at 18.6 µM] | fluorescence, % of fluorescent control [12] 0.19% [at 18.6 µM] | fluorescence, % of Rose Bengal [13] -0.334% [at 18.6 µM] | fluorescence, % of fluorescent control [17] 0.0077% [at 18.6 µM] | fluorescence, % of fluorescein control [14] -0.0012% [at 18.6 µM] | fluorescence, % of fluorescent control [18] 0.0012% [at 18.6 µM] | Potency [16]

CC(=O)OCCC1CCCCC1
inactive: Potency [1] | Potency [2] | Potency [3] | Potency [4] | outcome [5] | outcome [19] | Potency [7] | outcome [8] | outcome [9] | Potency [10] | outcome [11] | outcome [12] | outcome [13] | Potency [17] | outcome [14] | Potency [18] | Potency [15] | Potency [16]

CC(C)CC(O)CC(C)C
inactive: Potency [1] | Potency [2] | Potency [3] | Potency [4] | outcome [5] | outcome [19] | Potency [7] | outcome [8] | outcome [9] | Potency [10] | outcome [11] | outcome [12] | outcome [13] | Potency [17] | outcome [14] | Potency [16]

C1=CCC2CC=CC2C1 (stereo not given)
inactive: Potency [1] | Potency [2] | Potency [3] | Potency [4] | outcome [5] | Potency [7] | outcome [8] | outcome [9] | Potency [10] | outcome [11] | outcome [12] | outcome [13] | Potency [17] | outcome [14] | Potency [18] | Potency [15] | Potency [16]

CNS(=O)(=O)c1cc(C(=O)N2CCC(CCN3C4CCC3CC(n3c(C)nc5ccccc53)C4)(c3cccc(F)c3)CC2)c(Cl)cc1F (stereo not given)
active: Potency [3] 48.6 µM
inactive: Potency [1] | Potency [2] | outcome [5] | outcome [6] | Potency [7] | outcome [8] | outcome [9] | Potency [10] | outcome [11] | outcome [12] | outcome [13] | Potency [17] | outcome [14] | Potency [18]

O=[N+]([O-])C1(Br)COCOC1
inactive: Potency [1] | Potency [2] | Potency [3] | outcome [19] | outcome [8] | outcome [9] | Potency [10] | outcome [11] | outcome [12] | outcome [13] | Potency [17] | outcome [14] | Potency [18]
active: Potency [20] 48.6 µM
